Our source for the AC50 and outcome values is PubChem BioAssay (EPA / NIEHS).

In general, AC50 refers to the concentration at which the activity in the assay is half-maximal.

Experiment [1] concerns the target human Dopamine Transporter (DAT), SLC6A3 (gene 6531) (UniProt Q01959). The experiment is described as follows: NVS_TR_hDAT: NovaScreen (NVS) Transporter Assay for human Dopamine Transporter (DAT) (AID 2283374).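 Note: activity means loss of bound radioligand signal relative to DMSO.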 The essentials:
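Cell-free radioligand binding to extracted human DAT protein, read 1 h after dosing by filter-based scintillation counting. Loss of specific binding scored against DMSO baseline; primary screen in duplicate at 25 uM, actives then run in concentration series.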

The target in experiment [2] is Retinoic acid receptor RXR-alpha (Homo sapiens) (UniProt P19793). The experiment is described as follows: OT_NURR1_NURR1RXRa_1440: Odyssey Thera (OT) 24-hour HEK293T Protein Complementation Assay for Nurr1/retinoid X receptor (RXR) (AID 2283386). A digest of the protocol:
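Interaction of Nurr1 with RXRα brings fused reporter fragments together in human HEK293T cells, restoring a functional reporter. Fluorescence intensity is measured 24 h after chemical treatment, and values are analysed in the positive direction against DMSO.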

Experiment [3] addresses Peroxisome proliferator-activated receptor gamma (Homo sapiens) (UniProt P37231). The experiment is described as follows: OT_PPARg_PPARgSRC1_0480: Odyssey Thera (OT) 8-hour Protein-Complementation Assay for Peroxisome Proliferator-activated Receptor Gamma / SRC-1 Co-activator (AID 2283387).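 Note: nuclear to cytoplasmic split Venus YFP fluorescence ratio reporting PPARg SRC-1 interaction.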 The essentials:
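Protein-fragment complementation of split Venus YFP reports PPARg/SRC-1 interaction in HEK293T (transfected 48 h before treatment), exposed 8 h. Readout: N/C fluorescence ratio at 488 nm from imaging, Draq5 for segmentation, positive fit relative to DMSO.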

Experiment [4] has the same target. The experiment is described as follows: OT_PPARg_PPARgSRC1_1440: Odyssey Thera (OT) 24-hour Protein-Complementation Assay for Peroxisome Proliferator-activated Receptor Gamma/ SRC-1 Co-activator (AID 2283388).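 Note: nuclear to cytoplasmic ratio of reconstituted Venus YFP fluorescence in fixed imaged cells.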 The essentials: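 Readout is the 488 nm N/C fluorescence ratio from fixed, Draq5-stained HEK293T cells after 24 h compound exposure. Cells carried transiently transfected PPARg and SRC-1 fused to Venus fragments, transfected 48 h before treatment.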

Experiment [5] deals with human Serotonin Transporter (SERT), SLC6A4 (gene 6532) (UniProt P31645). The experiment can be described thus: NVS_TR_hSERT: NovaScreen (NVS) Transporter Assay for human Serotonin Transporter (SERT) (AID 2283372). The essentials: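 Radioligand binding to native SERT in human platelet membranes, read by filter-based scintillation counting 1 h after dosing. Primary screen in duplicate at 25 uM; actives followed up in concentration series; loss of signal versus DMSO baseline.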

The target in experiment [6] is rat Serotonin Transporter (SERT), Slc6a4 (gene 25553) (UniProt P31652). The experiment is described as follows: NVS_TR_rSERT: NovaScreen (NVS) Transporter Assay for rat Serotonin Transporter (SERT) (AID 2283375). A digest of the protocol:
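Radioligand binding with competitive displacement on rat forebrain membrane preparations, counted by filtration and scintillation after 1 h. Primary single-point duplicates at 25 uM; active chemicals followed up in concentration-response. DMSO served as baseline.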

The target of experiment [7] is human Norepinephrine Transporter (NET), SLC6A2 (gene 6530) (UniProt P23975). The experiment can be described thus: NVS_TR_hNET: NovaScreen (NVS) Transporter Assay for human Norepinephrine Transporter (NET) (AID 2283377).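 Note: cell-free membrane protein extracted from CHO cells expressing human NET.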 The essentials:
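Radioligand binding to human NET in cell-free CHO-derived protein preparations, read by filter-based scintillation counting 1 hour after dosing. Loss of signal versus DMSO baseline indicated displacement; primary screening in duplicate at 25 uM, actives then titrated.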

In experiment [8] the target is Agonist Androgen Response Element (ARE), AR (gene 367) (UniProt P10275). The experiment is described as follows: OT_AR_ARELUC_AG_1440: Odyssey Thera (OT) 24-hour CHO-K1 Luciferase Assay for Agonist Androgen Response Element (ARE) (AID 2283379). A digest of the protocol:
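Seed CHO-K1 cells; dose compounds for 24 h; add D-luciferin plus ATP in PBS; read luminescence. Signal increase relative to vehicle defines agonist activity, with at least 3 replicate wells per sample.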

Experiment [9] deals with Bile acid receptor (Homo sapiens) (UniProt Q96RI1). The experiment is described as follows: OT_FXR_FXRSRC1_0480: Odyssey Thera (OT) 8-hour HEK293T Protein-Complementation Assay for Farnesoid X receptor/SRC-1 Co-activator (AID 2283383). The essentials: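 Human kidney HEK293T cells carried FXR/SRC-1 fragment-complementation constructs. Compounds were added and incubated 8 h. Reporter reassembly upon receptor–co-activator interaction was then quantified by fluorescence, with curves fitted in the positive direction relative to DMSO.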

The target is the same in experiment [10]. The experiment can be described thus: OT_FXR_FXRSRC1_1440: Odyssey Thera (OT) 24-hour HEK293T Protein-Complementation Assay for Farnesoid X receptor/SRC-1 Co-activator (AID 2283384). The essentials:
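Compounds are applied to human kidney HEK293T cells expressing bait and prey fused to reporter protein fragments; after 24 h, reconstituted reporter fluorescence is measured. Activity is fitted as signal gain over DMSO.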

Experiment [11] is described as follows: CEETOX_H295R_11DCORT: CeeTox H295R High-throughput Steroidogenesis Assay for 11-Deoxycortisol (11DCORT) (AID 2283432; active = hit-call score of the fitted dose curve at least 0.9, where 1 is the maximum; inactive = score below 0.9;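 for AC50: 11-deoxycortisol secreted into the medium measured by LC-MS/MS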). As to conditions: actives raise or lower the signal. A digest of the protocol:
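Human adrenal H295R cells were prestimulated with 10 uM forskolin for 48 h, then exposed to test chemical (0.1% DMSO final) for 48 h. Medium 11-deoxycortisol was quantified by MTBE extraction and HPLC-MS/MS; bidirectional fitting relative to DMSO.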

Experiment [12] in a line: CEETOX_H295R_OHPREG: CeeTox H295R High-throughput Steroidogenesis Assay for OH-Pregnenolone (OHPREG) (AID 2283434; active = hit-call score of the fitted dose curve at least 0.9, where 1 is the maximum; inactive = score below 0.9). As to conditions: actives raise or lower the signal. The essentials: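 Human adrenal H295R cells were prestimulated 48 h with 10 uM forskolin, then exposed 48 h to chemical in 0.1% DMSO. Medium 17alpha-hydroxypregnenolone was quantified by HPLC-MS/MS after MTBE extraction; bidirectional fitting versus DMSO baseline.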

Experiment [13] in a line: CEETOX_H295R_OHPROG: CeeTox H295R High-throughput Steroidogenesis Assay for OH-Progesterone (OHPROG) (AID 2283435; active = hit-call score of the fitted dose curve at least 0.9, where 1 is the maximum; inactive = score below 0.9;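 for AC50: 17alpha-hydroxyprogesterone secreted into medium measured by HPLC-MS/MS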). Particulars: actives raise or lower the signal. A digest of the protocol:
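H295R, 10 uM forskolin prestim 48 h; cmpd in 0.1% DMSO 48 h; medium MTBE-extracted, HPLC-MS/MS for OH-progesterone; 7-pt std curve; bidirectional fit vs DMSO; MTT viability, chemicals diluted until viability >/=70%.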

Experiment [14] is described as follows: CEETOX_H295R_ANDR: CeeTox H295R High-throughput Steroidogenesis Assay for Androstenedione (ANDR) (AID 2283436; active = hit-call score of the fitted dose curve at least 0.9, where 1 is the maximum; inactive = score below 0.9). Particulars: actives raise or lower the signal. A digest of the protocol: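 H295R human adrenal cells (passages ≤10) were exposed to test chemicals for 48 h; androstenedione in medium was MTBE-extracted and quantified by HPLC-MS/MS against a 7-point standard curve. Bidirectional fitting used DMSO as baseline.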

Experiment [15] can be described thus: CEETOX_H295R_CORTISOL: CeeTox H295R High-throughput Steroidogenesis Assay for Cortisol (AID 2283438; active = hit-call score of the fitted dose curve at least 0.9, where 1 is the maximum; inactive = score below 0.9;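 note: cortisol secreted into medium quantified by LC-MS/MS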). Particulars: actives raise or lower the signal. The essentials:
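Forskolin 10 uM 48 h prestim → test cmpd in DMSO (0.1% final) 48 h → medium MTBE-extracted → LC-MS/MS cortisol vs 7-pt std curve. Gain/loss of signal fitted vs DMSO. MTT viability in same wells.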

The target in experiment [16] is Estrogen receptor beta (Homo sapiens) (UniProt Q92731). The experiment is described as follows: OT_ER_ERbERb_1440: Odyssey Thera (OT) 24-hour HEK293T Protein-Complementation Assay for Estrogen Receptor-beta/-beta Homodimer (AID 2283380).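 Note: fluorescence gain from ER beta LBD homodimer complementation read by laser scanning cytometry; scored as signal increase over DMSO baseline for both agonists and antagonists.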 The essentials: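 HEK293T cells stably expressing human ER-beta LBD (aa 310-547) PCA homodimer pair, dosed 24 h; formaldehyde-fixed, Draq5-stained. Readout: increase in nuclear (agonist) or nuclear plus cytoplasmic (antagonist) fluorescence intensity versus DMSO, gain-of-signal fitting.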

Experiment [17] deals with Retinoic acid receptor RXR-alpha (Homo sapiens) (UniProt P19793). The experiment is described as follows: OT_NURR1_NURR1RXRa_0480: Odyssey Thera (OT) 8-hour HEK293T Protein Complementation Assay for Nurr1/retinoid X receptor (RXR) (AID 2283385). The essentials:
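8 h compound exposure, HEK293T; Nurr1/RXRα fragment complementation; fluorescence intensity; positive fitting direction vs DMSO baseline.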

Experiment [18] deals with Estrogen receptor (Homo sapiens) (UniProt P03372). The experiment can be described thus: OT_ERa_GFPERaERE_0120: Odyssey Thera (OT) 2-hour HeLa Transcription Induction Assay for Estrogen Receptor (AID 2283382). The essentials: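 HeLa, 384-well, 2 h chemical exposure; GFP reporter induction (ERE), fluorescence microscopy; high content image analysis; positive fitting direction vs DMSO.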

The structures appear in SMILES notation. “And” between values parts separate entries of the source, which are not always exact repeats. Equal entries are not always repeated. Inconclusive results are not listed. The source made the active and inactive calls. Rule for the calls, unless noted: active = hit-call score of the fitted dose curve at least 0.9, where 1 is the maximum; inconclusive = response in the unintended direction; inactive = score below 0.9.

human Norepinephrine Transporter (NET), SLC6A2 (gene 6530), sequence (P23975 whole entry, looked up): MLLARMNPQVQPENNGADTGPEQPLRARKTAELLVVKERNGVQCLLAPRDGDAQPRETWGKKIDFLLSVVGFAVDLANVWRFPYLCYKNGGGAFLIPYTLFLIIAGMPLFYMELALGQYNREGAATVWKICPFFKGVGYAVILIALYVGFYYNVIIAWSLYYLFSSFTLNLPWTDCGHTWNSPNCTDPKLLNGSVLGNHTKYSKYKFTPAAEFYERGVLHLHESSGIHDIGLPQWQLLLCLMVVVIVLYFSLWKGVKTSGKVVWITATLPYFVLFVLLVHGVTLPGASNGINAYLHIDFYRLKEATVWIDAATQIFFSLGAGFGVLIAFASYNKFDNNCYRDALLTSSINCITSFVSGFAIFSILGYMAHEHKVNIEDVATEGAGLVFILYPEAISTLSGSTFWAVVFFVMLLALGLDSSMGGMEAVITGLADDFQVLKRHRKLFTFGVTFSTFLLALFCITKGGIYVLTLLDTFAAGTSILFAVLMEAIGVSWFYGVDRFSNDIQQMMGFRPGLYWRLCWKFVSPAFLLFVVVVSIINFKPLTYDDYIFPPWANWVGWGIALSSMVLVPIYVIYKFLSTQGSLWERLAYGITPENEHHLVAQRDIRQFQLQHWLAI
Estrogen receptor beta (Homo sapiens), sequence (Q92731 whole entry, looked up, the tested form may be a part): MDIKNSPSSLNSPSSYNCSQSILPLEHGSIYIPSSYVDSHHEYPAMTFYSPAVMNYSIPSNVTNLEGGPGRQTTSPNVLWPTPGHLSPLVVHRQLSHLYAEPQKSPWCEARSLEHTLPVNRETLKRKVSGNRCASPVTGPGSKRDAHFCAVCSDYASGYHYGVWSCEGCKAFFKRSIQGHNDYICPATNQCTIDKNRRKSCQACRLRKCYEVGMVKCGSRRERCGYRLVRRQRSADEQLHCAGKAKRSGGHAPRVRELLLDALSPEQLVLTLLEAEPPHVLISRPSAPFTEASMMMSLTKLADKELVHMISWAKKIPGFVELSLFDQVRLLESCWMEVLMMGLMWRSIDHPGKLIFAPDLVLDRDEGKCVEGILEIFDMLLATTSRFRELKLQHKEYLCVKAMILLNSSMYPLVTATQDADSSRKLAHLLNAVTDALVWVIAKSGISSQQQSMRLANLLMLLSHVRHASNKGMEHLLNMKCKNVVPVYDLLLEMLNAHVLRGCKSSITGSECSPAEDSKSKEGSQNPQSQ
Agonist Androgen Response Element (ARE), AR (gene 367), sequence (P10275 whole entry, looked up): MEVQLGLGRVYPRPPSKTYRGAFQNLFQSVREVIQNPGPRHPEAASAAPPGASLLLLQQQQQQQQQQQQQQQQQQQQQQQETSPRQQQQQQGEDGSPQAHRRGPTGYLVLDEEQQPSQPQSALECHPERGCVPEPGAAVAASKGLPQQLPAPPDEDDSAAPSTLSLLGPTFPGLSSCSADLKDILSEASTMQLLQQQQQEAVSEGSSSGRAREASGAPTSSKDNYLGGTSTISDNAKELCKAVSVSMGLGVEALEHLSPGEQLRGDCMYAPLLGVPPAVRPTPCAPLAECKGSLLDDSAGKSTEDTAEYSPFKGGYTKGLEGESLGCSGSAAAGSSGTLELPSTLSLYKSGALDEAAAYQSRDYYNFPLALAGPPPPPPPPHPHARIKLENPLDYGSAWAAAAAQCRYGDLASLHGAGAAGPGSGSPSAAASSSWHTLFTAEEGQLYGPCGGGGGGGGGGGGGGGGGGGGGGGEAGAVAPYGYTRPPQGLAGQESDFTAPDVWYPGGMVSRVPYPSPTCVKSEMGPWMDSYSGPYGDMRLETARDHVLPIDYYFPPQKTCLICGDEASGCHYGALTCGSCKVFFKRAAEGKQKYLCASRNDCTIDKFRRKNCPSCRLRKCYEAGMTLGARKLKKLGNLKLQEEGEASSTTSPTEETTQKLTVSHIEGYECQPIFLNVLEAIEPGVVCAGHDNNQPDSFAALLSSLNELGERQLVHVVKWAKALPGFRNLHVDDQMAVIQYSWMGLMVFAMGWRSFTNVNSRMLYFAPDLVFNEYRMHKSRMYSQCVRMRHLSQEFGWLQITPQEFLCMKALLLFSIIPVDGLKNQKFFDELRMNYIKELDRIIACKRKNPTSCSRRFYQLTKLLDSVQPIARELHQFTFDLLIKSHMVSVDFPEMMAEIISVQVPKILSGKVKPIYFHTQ
Peroxisome proliferator-activated receptor gamma (Homo sapiens), sequence (P37231 whole entry, looked up, the tested form may be a part): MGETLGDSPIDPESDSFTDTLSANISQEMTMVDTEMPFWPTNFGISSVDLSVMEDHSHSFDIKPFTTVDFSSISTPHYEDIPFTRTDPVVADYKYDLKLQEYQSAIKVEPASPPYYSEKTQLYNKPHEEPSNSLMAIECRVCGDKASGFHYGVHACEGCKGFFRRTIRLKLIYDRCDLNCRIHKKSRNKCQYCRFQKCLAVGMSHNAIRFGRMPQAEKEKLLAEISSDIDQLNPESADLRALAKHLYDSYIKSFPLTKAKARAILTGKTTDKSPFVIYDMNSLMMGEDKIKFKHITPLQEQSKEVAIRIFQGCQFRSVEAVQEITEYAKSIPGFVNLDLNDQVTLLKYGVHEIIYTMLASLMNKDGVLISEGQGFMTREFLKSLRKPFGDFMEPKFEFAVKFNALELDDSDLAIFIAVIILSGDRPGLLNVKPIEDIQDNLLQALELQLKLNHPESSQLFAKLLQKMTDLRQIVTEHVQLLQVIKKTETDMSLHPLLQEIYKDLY
Bile acid receptor (Homo sapiens), sequence (Q96RI1 whole entry, looked up, the tested form may be a part): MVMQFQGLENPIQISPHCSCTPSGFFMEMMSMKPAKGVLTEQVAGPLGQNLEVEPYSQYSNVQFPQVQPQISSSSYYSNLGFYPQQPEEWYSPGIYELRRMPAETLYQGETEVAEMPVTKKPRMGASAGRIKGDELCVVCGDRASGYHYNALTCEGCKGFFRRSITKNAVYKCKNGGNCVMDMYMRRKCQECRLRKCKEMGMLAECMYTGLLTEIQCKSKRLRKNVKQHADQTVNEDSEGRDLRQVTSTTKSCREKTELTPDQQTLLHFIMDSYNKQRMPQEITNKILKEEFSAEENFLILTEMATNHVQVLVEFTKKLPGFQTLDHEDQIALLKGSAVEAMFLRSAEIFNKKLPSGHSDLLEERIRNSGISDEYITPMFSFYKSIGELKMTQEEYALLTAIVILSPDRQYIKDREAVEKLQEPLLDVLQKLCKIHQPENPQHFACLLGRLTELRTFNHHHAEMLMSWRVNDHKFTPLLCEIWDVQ
human Dopamine Transporter (DAT), SLC6A3 (gene 6531), sequence (Q01959 whole entry, looked up): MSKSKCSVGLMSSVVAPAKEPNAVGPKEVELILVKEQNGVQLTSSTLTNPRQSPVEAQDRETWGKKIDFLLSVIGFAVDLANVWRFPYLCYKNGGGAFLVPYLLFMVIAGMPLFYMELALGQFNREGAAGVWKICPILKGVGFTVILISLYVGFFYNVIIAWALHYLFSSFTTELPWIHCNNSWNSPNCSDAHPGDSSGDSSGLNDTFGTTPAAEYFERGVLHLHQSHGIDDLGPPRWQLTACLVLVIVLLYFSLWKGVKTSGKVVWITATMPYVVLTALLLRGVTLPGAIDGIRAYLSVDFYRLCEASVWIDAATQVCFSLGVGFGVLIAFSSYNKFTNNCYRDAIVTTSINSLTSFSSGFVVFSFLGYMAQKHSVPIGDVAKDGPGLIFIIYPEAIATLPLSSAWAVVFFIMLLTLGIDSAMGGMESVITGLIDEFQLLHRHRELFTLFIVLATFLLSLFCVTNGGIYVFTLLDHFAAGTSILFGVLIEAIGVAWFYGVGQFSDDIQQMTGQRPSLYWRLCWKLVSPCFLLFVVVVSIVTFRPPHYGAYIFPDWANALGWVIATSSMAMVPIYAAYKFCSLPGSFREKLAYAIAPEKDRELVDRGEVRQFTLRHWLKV
Retinoic acid receptor RXR-alpha (Homo sapiens), sequence (P19793 whole entry, looked up, the tested form may be a part): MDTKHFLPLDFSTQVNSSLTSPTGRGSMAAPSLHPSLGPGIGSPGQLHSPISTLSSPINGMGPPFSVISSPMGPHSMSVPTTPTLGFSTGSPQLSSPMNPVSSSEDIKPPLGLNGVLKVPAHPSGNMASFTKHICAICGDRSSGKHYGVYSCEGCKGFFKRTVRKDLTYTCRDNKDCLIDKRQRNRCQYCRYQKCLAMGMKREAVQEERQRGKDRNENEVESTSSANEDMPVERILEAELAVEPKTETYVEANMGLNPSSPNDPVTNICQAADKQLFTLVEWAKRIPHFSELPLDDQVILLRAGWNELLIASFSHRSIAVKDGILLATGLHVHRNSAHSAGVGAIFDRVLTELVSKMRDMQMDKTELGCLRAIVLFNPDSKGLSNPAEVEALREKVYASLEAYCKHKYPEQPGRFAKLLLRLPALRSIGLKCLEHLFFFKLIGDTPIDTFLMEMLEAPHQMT
rat Serotonin Transporter (SERT), Slc6a4 (gene 25553), sequence (P31652 whole entry, looked up): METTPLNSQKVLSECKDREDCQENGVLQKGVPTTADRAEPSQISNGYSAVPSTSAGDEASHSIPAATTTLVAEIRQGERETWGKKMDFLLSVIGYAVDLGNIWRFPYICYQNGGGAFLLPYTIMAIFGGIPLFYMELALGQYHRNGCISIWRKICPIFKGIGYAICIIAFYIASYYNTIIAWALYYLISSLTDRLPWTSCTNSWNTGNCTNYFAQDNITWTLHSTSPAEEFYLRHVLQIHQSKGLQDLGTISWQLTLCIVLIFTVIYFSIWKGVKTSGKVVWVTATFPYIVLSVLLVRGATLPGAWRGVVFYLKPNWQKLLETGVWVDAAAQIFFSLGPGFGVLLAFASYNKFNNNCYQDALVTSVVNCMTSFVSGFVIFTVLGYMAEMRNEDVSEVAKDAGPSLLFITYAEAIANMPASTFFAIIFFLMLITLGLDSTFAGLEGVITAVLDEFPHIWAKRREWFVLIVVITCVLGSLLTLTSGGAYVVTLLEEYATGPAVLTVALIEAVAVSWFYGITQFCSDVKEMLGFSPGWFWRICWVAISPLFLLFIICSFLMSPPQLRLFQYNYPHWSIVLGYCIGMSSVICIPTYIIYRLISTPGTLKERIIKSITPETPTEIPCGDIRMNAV

Regarding `O=C(OC[C@H]1O[C@@H](OC(=O)c2cc(O)c(O)c(OC(=O)c3cc(O)c(O)c(O)c3)c2)[C@H](OC(=O)c2cc(O)c(O)c(OC(=O)c3cc(O)c(O)c(O)c3)c2)[C@@H](OC(=O)c2cc(O)c(O)c(OC(=O)c3cc(O)c(O)c(O)c3)c2)[C@@H]1OC(=O)c1cc(O)c(O)c(OC(=O)c2cc(O)c(O)c(O)c2)c1)c1cc(O)c(O)c(OC(=O)c2cc(O)c(O)c(O)c2)c1`, the values for the AC50 in [1] and in experiment [2] were 2.65 µM (active) and 15.2 µM (active), respectively. Besides, the call in experiment [3] and in experiment [4] was inactive.

Consider `CCOc1cccc(-n2cc(C(=O)N3CCN(c4cc(C(=O)O)c5ccccc5c4)CC3)nc2-c2ccc(C)cc2)c1`, for which the AC50 in experiment [5] is 34.2 µM (active); in [1] it was 8.21 µM (active); in experiment [6], 14.7 µM (active); in experiment [7], 13.7 µM (active); in experiment [9], 11.3 µM (active); in [10] it was 11.3 µM (active). The outcome in [8], in experiment [3], in experiment [4], in [11], in [12] and in [13] was inactive. Moreover, the call in experiment [14] and in [15] was inactive.

With `COCCOCCOCCOC`, the result in experiment [6], in [16], in [9], in experiment [10], in [2] and in [3] was inactive. Besides, the call in [4] was inactive.

As to `Oc1ccc2c(c1)-c1ccccc1C2`, the AC50 in [1] was 10.9 µM (active); in [7], 9.7 µM (active); in experiment [11], 40 µM (active); in experiment [12], 33.7 µM (active); in experiment [13], 13.5 µM (active); in experiment [14] it was 42.3 µM (active). Further, the AC50 in experiment [15] was 81.5 µM (active). Also, the compound was called inactive in experiment [8], in experiment [9], in experiment [10], in [17], in experiment [2] and in experiment [3]. The compound was classed as inactive in experiment [4].

As for `CCc1cc(SCc2sc(-c3ccc(C(F)(F)F)cc3)nc2CN2CCN(c3ccc(OC)cc3)CC2)ccc1OCC(=O)O`, the AC50 in [1] was 13.9 µM (active); in experiment [7] it was 4.89 µM (active); in [10], 12 µM (active); in experiment [3], 345 nM (active) and 1.09 µM (active); in [4], 723 nM (active) and 1.02 µM (active). The outcome in experiment [16] and in [9] was inactive.

Take `O=c1[nH]c2ccc(S(=O)CCN3CCC(Cc4ccc(F)cc4)CC3)cc2o1` (stereo not drawn): the AC50 was 3.16 µM (active) in experiment [1]; 0.403 µM (active) in [6]; 2.28 µM (active) in experiment [7]; 5.59 µM (active) in experiment [11]; 3.63 µM (active) in [12]; 5.68 µM (active) in experiment [13]. For the same compound, the AC50 in experiment [15] was 6.88 µM (active). Also, the result in [16], in [18], in experiment [17], in [2], in experiment [3] and in experiment [4] was inactive.

Turning to `Fc1ccccc1[C@@H](F)COC1CCC(Nc2ncnc3[nH]ncc23)CC1` (stereo partly drawn), the half-maximal activity concentration (AC50) was 2.48 µM (active) in experiment [6]; 5 µM (active) in [11]; 5 µM (active) in [12]; 3.91 µM (active) in [13]; 5 µM (active) in experiment [15]. For the same compound, the outcome in experiment [8], in experiment [3], in experiment [4] and in [14] was inactive.
